From PubChem BioAssay
Shown are actives, neighbours in structure and some others; about 1.2% of the full set was active somewhere.
miR-122 sensor: miR-122 Renilla sensor signal increase in Huh7, primary screen, miR-122 inhibitor project, cell-based, single point, plate reader | Huh7 miR-122 Renilla luciferase sensor, 48 h; neutral wells = 0, positive control = 100 | 340,000 compounds, 0.3% hits | AID 602342, 2012 | activation (reporter increase), % at 12.5 µM;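 active = mean replicate activation score at least 90 and every replicate individually at or above 90; inconclusive = only one of the two criteria met; inactive = neither criterion met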;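 note: higher luciferase means less miR-122 activity so hits act as miR-122 inhibitors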
PglD inh: C. jejuni PglD acetyltransferase inhibitors, primary screen, biochemical, DTNB colorimetric, single point; AID 602405, 2012; inhibition, % at 12.5 µM; purified PglD enzyme, DTNB colorimetric CoA detection; UDP-N-acetylbacillosamine N-acetyltransferase PglD (Campylobacter jejuni); 360,000 compounds, 0.098% hits; in the data active = inhibition above about 16%, passing the limit was not always enough; inconclusive = no clear call, values can overlap the other calls
C2C12 statin: suppressors of statin myotoxicity in C2C12 myotubes, primary screen, cell-based, single point, plate reader. C2C12 myotubes + simvastatin, ATP luminescence, 48 h; scaled: DMSO 0, geranylgeraniol control 100. rescue of ATP level, % at 7.49 µM. 330,000 compounds, 0.78% hits;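 active = mean ATP rescue above about 67%, or every replicate alone reaching that limit, limit read from the data, passing the limit was not always enough; inconclusive = no clear call, values can overlap the other calls; inactive = mean under the limit and some replicate under it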;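 note: myotubes were challenged with 10 µM simvastatin during compound exposure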
NSD2 HMT inh: NSD2 histone methyltransferase inhibitors, primary screen, biochemical, AlphaScreen, single concentration, set 2; 310,000 compounds, 0.54% hits; inhibition, % at 12.5 µM; NSD2 peptide methylation, 120 min; AID 743445, 2014; Histone-lysine N-methyltransferase NSD2 (Homo sapiens), O96028; in the data active = inhibition above about 50%
The depositor's hits bear a star; u = inconclusive; x = no result shown; [ ] = dose if it differs, or a comment.

SMILES | miR-122 sensor | PglD inh | C2C12 statin | NSD2 HMT inh
C[C@H]1CN([C@@H](C)CO)C(=O)Cc2cc(NC(=O)CCCCCC(=O)Nc3ccccc3N)ccc2O[C@@H]1CN(C)Cc1ccc(Oc2ccccc2)cc1 | -8[16.7 µM] | 6 | 102* | x
Cc1nc(NCc2ccco2)c2c(C)c(C)sc2n1 | 129* | -5 | u | -6
CCOc1cc(/C=C\c2nc(O)c([N+](=O)[O-])c(=O)[nH]2)ccc1OC(C)C | x | -5 | -4 | -1
Oc1ccc(/C=N\Nc2cc(N3CCOCC3)nc(N3CCOCC3)n2)c(O)c1 | -10 | 0 | -7 | 153*
COc1ccccc1-c1cnc2c(c1)C(=O)N([C@@H](C)CO)C[C@H](C)[C@@H](CN(C)C(=O)c1cccnc1)O2 | -5[16.7 µM] | 0 | 2 | x
Cc1noc(C)c1NC(=O)Nc1ccc2c(c1)C(=O)N([C@H](C)CO)C[C@H](C)[C@H](CN(C)C(=O)Nc1ccccc1)OCCCC[C@@H](C)O2 | 5[16.7 µM] | 0 | 8 | x
COc1cc(CNCc2cccnc2)ccc1OCc1ccccc1 | -6 | -2 | 1 | -4
CCNc1ccc(Br)cc(C(=O)/C=C/c2ccc(Cl)cc2Cl)c1=O | -4 | 4 | 82* | 4
O=C(O)C1CCN(C(=O)c2scc3c2OCCO3)CC1 | -3 | 0 | 9 | -1
CC1CC(=O)c2cc(-c3ccccc3)oc2C1 (configuration not stated) | x | 4 | 11 | 13
Cc1ccc(C)c(S(=O)(=O)Nc2ccc3[nH]c(=O)[nH]c3c2)c1 | x | 1 | 8 | 2
O=C(Cc1cc(C(=O)O)c2ccccc2n1)Nc1ccccc1 | 1 | -1 | -20 | -2
NC(=O)C1CCN(C2=C(NS(=O)(=O)c3ccc(Br)cc3)C(=O)c3ccccc3C2=O)CC1 | 4 | 2 | 8 | 52*
C[C@H]1CN([C@@H](C)CO)C(=O)Cc2cc(NS(=O)(=O)c3ccccc3)ccc2O[C@H]1CN(C)Cc1ccccc1 | 16[16.7 µM] | -2 | 38 | x
CCOC(=O)C1=C(C)NC(=S)N(C=O)C1c1ccccc1 (configuration not stated) | -4 | x | x | -1
CC(C)CC(c1nnnn1C1CCCC1)N1CCN(c2ccccc2F)CC1 (configuration not stated) | 2 | -4 | 117* | x
Cc1cccc(/C=C(\c2nc3ccccc3[nH]2)S(=O)(=O)c2ccccc2)c1 | -1 | x | 78* | 4
O=C(C[C@@H]1C[C@@H]2c3cc(NC(=O)C4CCC4)ccc3O[C@@H]2[C@H](CO)O1)NCc1ccccc1 | -7[16.7 µM] | 2 | -7 | x
CC(=O)Nc1ccc(S(=O)(=O)Oc2cccc(N3C(=O)C4CC=CCC4C3=O)c2)cc1 (configuration not stated) | x | x | x | -2
C[C@H]1CN([C@@H](C)CO)C(=O)c2cccc(NC(=O)c3ccncc3)c2O[C@@H]1CN(C)CC1CCCCC1 | 91*[16.7 µM] | -1 | 14 | x
COc1cccc(S(=O)(=O)N(C)C[C@@H]2Oc3ncc(-c4cccc(C(F)(F)F)c4)cc3C(=O)N([C@H](C)CO)C[C@@H]2C)c1 | -4[16.7 µM] | 1 | 3 | x
C[C@H]1CN([C@@H](C)CO)C(=O)c2cc(NC(=O)CCC(F)(F)F)ccc2O[C@@H]1CN(C)C(=O)Nc1cccc2ccccc12 | -6[16.7 µM] | -2 | 9 | x
Oc1cc(O)cc(C=Cc2ccc(O)c(O)c2)c1 | x | x | x | 90*
O=C(CNC(=O)c1ccc(Br)cc1)N/N=C/c1cccnc1 | 1 | -3 | 109* | x
CCOc1ccccc1N1CCN(C2=C(NS(=O)(=O)c3cccs3)C(=O)c3ccccc3C2=O)CC1 | -2 | -2 | 110* | 32
SMILES | miR-122 sensor | PglD inh | C2C12 statin | NSD2 HMT inh
Cc1onc(-c2ccccc2Cl)c1C(=O)NCc1nc(-c2ccccc2)no1 | -1 | -10 | 159* | -4
Cc1cccc(C)c1NS(=O)(=O)c1ccc(F)cc1 | -2 | 5 | 115* | -2
O=C(C[n+]1ccc(Cc2ccccc2)cc1)Nc1ccc([N+](=O)[O-])cc1Cl | x | x | x | 15
C[C@@H]1CN([C@H](C)CO)C(=O)c2cc(NC(=O)NC3CCCCC3)ccc2O[C@@H](C)CCCCO[C@@H]1CN(C)S(=O)(=O)c1ccccc1 | 0[16.7 µM] | 1 | x | x
COc1ccc(OCC(O)CN2C(=O)NC(C)(C)C2=O)cc1 (configuration not stated) | 4 | 0 | 121* | 6
O=C(Cc1c(F)c(F)c(F)c(F)c1F)OC12CC3CC(C1)C(=O)C(C3)C2 | 4 | 7 | -10 | -4
CCNc1nc(N)nc(Oc2ccc(OCCOc3ccccc3)nn2)n1 | 151* | 3 | x | -2
COc1cc(-n2c(C)nc3cc(C(=O)O)ccc32)cc(OC)c1OC | -4 | -9 | 11 | -1
COC(=O)c1nc2cc(C)ccn2c1F | -2 | x | -7 | x
CCOc1cc(C(=O)Nc2cc(C)ccc2OC)ccc1OCC(=O)N1CCCCC1 | -7 | 2 | 115* | 1
Cc1ccc(S(=O)(=O)N2CC[C@@H]3[C@@H](CO)Nc4ccc(-c5ccccc5F)cc4[C@@H]32)cc1 | 154*[16.7 µM] | 1 | 5 | x
COc1ccc(C(=O)Nc2ccc(S(=O)(=O)NCc3ccco3)cc2)cc1OC | 176* | 0 | 6 | 1
CCCNC(=O)N[C@H]1CC[C@H](CC(=O)NC2CCC2)O[C@@H]1CO | -10[16.7 µM] | x | -7 | x
Cc1ccc(S(=O)(=O)N[C@H]2CC[C@@H](CCn3cc(C4CC4)nn3)O[C@H]2CO)cc1 | x | 0 | 1 | x
CCOc1ccc2nc(SCC#N)c(C#N)cc2c1 | -3 | -2 | 80* | 0
C[C@H]1CN([C@@H](C)CO)C(=O)c2cc(NS(=O)(=O)c3cccs3)ccc2O[C@H]1CN(C)S(=O)(=O)c1cn(C)cn1 | 4[16.7 µM] | 1 | 4 | x
NC(=O)CC[C@@H]1NC(=O)[C@H](CO)NC(=O)c2cc([N+](=O)[O-])cc(I)c2OCC[C@@H](C(N)=O)NC1=O | -1 | -7 | 106* | x
CCSc1nc(C2CC2)cc(-c2cccs2)c1C#N | 4 | -3 | 26 | x
CNC(=O)C[C@@H]1CC[C@@H]2[C@H](COc3ccc(NS(=O)(=O)c4cccc(F)c4)cc3C(=O)N2C)O1 | -3[16.7 µM] | -2 | 7 | x
